# Laboratory results as given in PubChem BioAssay (Tox21).
# Inconclusive results are not listed. Active and inactive are the calls of the source. Calls come from the whole dose curve; as a rule, active = well fitted cell-killing curve with a large enough effect in the repeat runs; inconclusive = weak or mixed curves, or effect the other way; inactive = flat fitted curve, though single readings scatter.
# Assay: qHTS assay to identify small molecule antagonists of the androgen receptor (AR) signaling pathway using the MDA cell line in the presence of 0.5 nM R1881 - cell viability counter screen (AID 1259242); note: nearly all actives have a fitted effect of over 45% in size
# Conditions: MDA-kb2 viability, CellTiter-Fluor protease fluorescence, 16 h; series mostly up to 92.4 µM
# Source text: U.S. Tox21 Program National Center for Advancing Translational Sciences [NCATS] NIH Chemical Genomics Center [NCGC] U.S. Environmental Protection Agency [EPA] National Institutes of Environmental Health Sciences [NIEHS] National Toxicology Program [NTP] U.S. Food and Drug Administration [FDA] Tox21 Assay Overview: Androgen receptor (AR) is an important member of the nuclear receptor family. Its signaling plays a critical role in AR-dependent prostate cancer and other androgen related diseases. Considerable attention has been given in the past decades to develop methods to study and screen for the environmental chemicals that have the potential to interfere with metabolic homeostasis, reproduction, developmental and behavioral functions. Therefore AR binding assay for screening androgen antagonists can be used to identify potential endocrine disruptors. MDA-kb2 cells (from ATCC, deposited by Wilson et al.) were used to screen for AR inhibitors against Tox21 compound libraries. These cells are human breast carcinoma cells that were stably transfected with a luciferase reporter gene under control of the MMTV promoter that contains response elements for both androgen receptor (AR) and glucocorticoid receptor (GR). The current screening for identification of AR inhibitors against Tox21 libraries used lower concentration of (0.5 nM) R1881 as a stimulator. The cytotoxicity of the Tox21 compound libraries against MDA-kb2 cell line was tested by measuring live-cell protease activity using CellTiter-Fluor assay in the same wells.
# Tox21 Assay Protocol Summary: MDA-kb2 cells (cells cultured without CO2) were dispensed at 3,000 cells/well in 4 uL of culture medium into white wall/solid-bottom 1536-well plates (Corning Life Sciences, Corning, NY) using a Multidrop Combi (ThermoFisher Scientific, Waltham, MA) dispenser. After the assay plates were incubated at a 37C and 0% CO2 for 5 hr, 23 nL of compounds dissolved in DMSO, positive controls or DMSO only was transferred to the assay plate by a Pintool station (Kalypsys, San Diego, CA). The transfer of compounds was followed by the addition of 1 uL of 0.5 nM (final concentration) agonist (R1881)/culture medium using a Flying Reagent Dispenser (FRD, Aurora Discovery, San Diego, CA). The plates were incubated at 37C and 0% CO2 for 16 hr. For cytotoxicity assay, 1 uL of CellTiter-Fluor reagent (Promega Corporation, Madison, WI) was added to each well using the FRD and after 30 min incubation at 37C and 0% CO2, The fluorescence intensity was measured using ViewLux plate reader (PerkinElmer, Shelton, CT).
# % is set by controls: 0 for no effect and ±100 for the full control effect.
SMILES,outcome,"viability change, negative = cytotoxic"
Cc1c(Cl)cccc1Cl,inactive,
C=Cc1ccc(C(C)(C)C)cc1,inactive,
CN(C)CCN(C)CCO,inactive,
CCn1cc(C(=O)O)c(=O)c2cnc(N3CCCC3)nc21,,7.44% [at 8.39 µM] (inactive)
O=C(Cn1ccnc1[N+](=O)[O-])NCc1ccccc1,inactive,
CC(C)[C@H]1CC[C@H](C)C[C@@H]1O,inactive,
CC(S)C(C)S (stereo not given),inactive,
C/C(=C1\CCOC(=O)S1)N(C=O)Cc1cnc(C)nc1N,inactive,
CC1(C)O[C@H]2CC(=O)OC[C@]23[C@H]2CC[C@@]4(C)[C@H](c5ccoc5)OC(=O)[C@H]5O[C@]54[C@]2(C)C(=O)C[C@@H]13,inactive,
CCC(=O)c1c(O)cc(O)cc1O,inactive,
CCC/C=C(\C=O)CC,inactive,
Fc1ccccc1,inactive,
CC12CCC(C1)C(C)(C)C2O (stereo not given),inactive,
Cc1c(NC(=O)c2cccnc2)c(=O)n(-c2ccccc2)n1C,inactive,
CC(C)Nc1ccccc1,inactive,
N#Cc1cscn1,inactive,
N[C@@H](Cc1ccc(O)cc1)C(=O)O,,0.626% [at 8.39 µM] (inactive)
CN(C)CCCO[C@@H]1[C@H]2OC(C)(C)O[C@H]2O[C@@H]1C(O)CO (stereo not given in full),inactive,
COC(=O)CCCCC(=O)O,inactive,
COC(=O)/C=C\C(=O)O,inactive,

SMILES,outcome,"viability change, negative = cytotoxic"
CC(C)OC(=O)OCOP(=O)(CO[C@H](C)Cn1cnc2c(N)ncnc21)OCOC(=O)OC(C)C,inactive,
CC(C)OC(=O)CCC(=O)OC(C)C,inactive,
CCCC(=O)Nc1ccc(OCC(O)CNC(C)C)c(C(C)=O)c1 (stereo not given),inactive,
NCC1(Cc2noc(=O)[nH]2)CCCCC1,inactive,
CCCCCCCCCOC(=O)c1ccccc1C(=O)OCCCCCCCCC,inactive,
Nc1nc(-c2ccccc2)c(Br)c(=O)[nH]1,inactive,
COC(=O)c1ccccc1C(=O)O,inactive,
CC(=O)OC1CCCCC1C(C)(C)C (stereo not given),inactive,
CC1(C)[C@H]2CC[C@](C)(C2)[C@H]1O,inactive,
CC1(C)Oc2ccc(C#N)cc2[C@@H](N2CCCC2=O)[C@@H]1O,inactive,
Cn1nnc2c(C(N)=O)ncn2c1=O,inactive,
Cc1c(N)cccc1Cl,inactive,
CCCCSCCCC,inactive,
O=C1CCC(=O)N1Cl,inactive,
C[C@H]1[C@@H](c2ccccc2)NC(=O)N1C,inactive,
C=CCCCCCCCCC(=O)OCCCC,inactive,
NCc1ccc(S(N)(=O)=O)cc1,inactive,
ONc1ccccc1,inactive,
C=C(C)C1CC=C(C)C(=O)C1 (stereo not given),inactive,
O=C(Cl)c1ccccc1[N+](=O)[O-],inactive,
